B2AR arrestin ag: ADRB2 beta-arrestin recruitment; HTLA Tango cells, beta-arrestin recruitment, luciferase luminescence, 18 h; Potency, µM (titrated, usually from 46.1 µM), hits mostly activators; 44,000 tested, under 10 active;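 further: potency means the concentration at half of the fitted maximal effect; 0% = DMSO and full agonism = EC100 isoproterenol or metaproterenol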
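Tango cell line, 1% FBS DMEM; cpd titration up to 46 microM; 18 hr, 37 degrees C, 5% CO2. Luciferin/ATP substrate mix added, 15 min RT, luminescence. %Activity, CRC fitting, curve-class categorization.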
NTMT1 inh: blocks human N-terminal methyltransferase 1 activity. Potency, µM (titrated, usually from 114 µM), without a hit: top-dose activity change, negative = inhibition, most hits filed as inhibitors. Q9BV86. hit rate 2.5% among 59,000. AID 1645870. NTMT1 MTase-Glo SAH luminescence, purified enzyme;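 further: potency means the concentration at half of the fitted maximal effect; plate controls were DMSO vehicle for no effect and no enzyme for full effect; nearly all actives have a fitted effect of over 65% in size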
Target sequence (Q9BV86 whole entry, looked up): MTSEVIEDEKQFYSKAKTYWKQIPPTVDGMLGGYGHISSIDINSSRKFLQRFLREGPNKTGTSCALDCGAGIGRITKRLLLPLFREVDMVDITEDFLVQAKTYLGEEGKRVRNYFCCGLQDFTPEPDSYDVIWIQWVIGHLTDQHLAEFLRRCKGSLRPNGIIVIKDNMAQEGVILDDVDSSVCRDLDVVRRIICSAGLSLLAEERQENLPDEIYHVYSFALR
GALC G270D act: galactocerebrosidase G270D activity enhancement, cell-based | P54803 | Potency, µM (top dose mostly 57.5 µM), most hits filed as activators | hit rate 0.1% among 45,000 | AID 1159614 | 145M-Twi-hGALC-G270D cells (Twitcher mouse brain line with human GALC G270D), HMU-beta-Gal fluorescence, 48 h; further: potency means the concentration at half of the fitted maximal effect; 0% is about no effect; nearly all actives have a fitted effect of over 65% in size
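Fluorescence readout: HMU-β-gal cleavage by mutant GALC (0.1 mM final, citrate/phosphate pH 5.2 with 1 mg/mL taurocholate), stopped with carbonate/bicarbonate plus Triton X-100. Cells: murine Twitcher 145M-Twi expressing human G270D GALC; qHTS for activators.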
GPR32 ag: GPR32 (DRV1) agonism, beta-arrestin recruitment. O75388. CHO-K1 GPR32 beta-arrestin PathHunter luminescence, 90 min; zero percent set by DMSO-only wells. activation, % at 76.9 µM. hit rate 2.5% among 48,000. AID 1346428;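 active means activation of at least 60% and not above a set upper limit, about 1 call in 100 departs from these limits; inconclusive means activation of 40% to 60%, or above that upper limit; inactive means activation under 40%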; further: 0% is about no effect
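Cells are plated overnight, treated with compounds in DMSO for 90 minutes at 37 °C, and developed with PathHunter detection reagent for 1 hour before luminescence is read; signal reflects beta-arrestin binding to GPR32 in engineered CHO-K1 cells.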
GALK inhibitor: GALK (human) enzyme inhibition; P51570; recombinant GALK, Kinase-Glo ATP luminescence, 1 h; Potency, µM (titrated, usually from 57.5 µM), for inactives: at the highest dose activity, negative = inhibition, most hits filed as inhibitors; 44,000 tested, under 10 active; AID 1347072;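 further: plate controls were full GALK reaction for no effect and reaction lacking GALK for full effect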
Target sequence (P51570 whole entry, looked up): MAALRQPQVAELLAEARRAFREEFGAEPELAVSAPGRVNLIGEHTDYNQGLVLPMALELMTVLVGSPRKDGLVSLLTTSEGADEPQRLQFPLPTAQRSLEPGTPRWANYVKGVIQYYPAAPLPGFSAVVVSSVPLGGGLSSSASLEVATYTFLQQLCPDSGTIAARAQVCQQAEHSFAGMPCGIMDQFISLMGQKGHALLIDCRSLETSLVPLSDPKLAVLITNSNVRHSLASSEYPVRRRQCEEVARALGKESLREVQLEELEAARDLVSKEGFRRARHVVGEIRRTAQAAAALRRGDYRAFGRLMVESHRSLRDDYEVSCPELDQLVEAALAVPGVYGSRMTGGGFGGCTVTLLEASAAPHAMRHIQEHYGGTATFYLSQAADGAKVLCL
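Luminescent ATP-depletion readout (Kinase-Glo Plus) after 1 h room-temperature incubation of human GALK (5 nM) with galactose 100 µM and ATP 35 µM, pH 8.0 HEPES/Mg2+ buffer; compounds tested in qHTS format.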
An asterisk follows results filed as active; ! = not active in a repeat; [ ] = dose if it differs, or a comment. In the library only some 3.6% were active in any assay of this set; here they are far more common. Unless noted, the call rests on the fitted dose curve; in most records, active means well fitted curve in the direction sought with a large enough effect; inconclusive means small, poorly fitted or top-dose-only effect, or another doubt; inactive means no such curve, though single readings can be large; an effect the other way counts as inactive or inconclusive.

Results for Cc1cc(OCCCSc2nc(-c3ccc(C(C)(C)C)cc3)nc3cc(=O)[nH]n23)ccc1Cl ?
B2AR arrestin ag: inactive; NTMT1 inh: 50µM*!; GALC G270D act: inactive; GPR32 ag: -35; GALK inhibitor: -1%

What do the screens show for `O=C(Nc1ccc2nc(SCC(=O)N3CCOCC3)sc2c1)c1cccc(F)c1`?
B2AR arrestin ag: inactive; NTMT1 inh: 0%; GALC G270D act: inactive; GPR32 ag: -7; GALK inhibitor: -4%

What do the screens show for `COC(=O)Cc1c(C)c2ccc3c(c2oc1=O)CN(Cc1ccc(Cl)cc1)CO3`?
B2AR arrestin ag: inactive; NTMT1 inh: 6%; GALC G270D act: 25µM*; GPR32 ag: -14; GALK inhibitor: 2%

What do the screens show for `CCc1ccc(NC(=O)Cn2nc(C(F)(F)F)c3c2CCCC3)cc1`?
B2AR arrestin ag: inactive; NTMT1 inh: 3%; GALC G270D act: inactive; GPR32 ag: 7; GALK inhibitor: 2%

How did Cc1cc(C)cc(NC(=O)N2CCC(N3CCCCC3)CC2)c1 do in these assays?
B2AR arrestin ag: inactive; NTMT1 inh: 89µM*; GALC G270D act: inactive; GPR32 ag: 6; GALK inhibitor: 7%

How did COc1ccc2c(c1)CN(C(=O)CCN1CCC(Cc3ccccc3)CC1)CCS2 do in these assays?
NTMT1 inh: 16%[29.8 µM]

What do the screens show for `CC(C)c1ccc(C2=CC(c3cccc(Cl)c3)n3ncnc3N2)cc1` (stereo not given)?
B2AR arrestin ag: inactive; NTMT1 inh: 6%; GALC G270D act: inactive; GPR32 ag: 74*; GALK inhibitor: 1%

What do the screens show for `O=C(c1ccc(F)cc1)C1CCN(CCn2c(=O)[nH]c3ccccc3c2=O)CC1`?
NTMT1 inh: inconclusive; GALC G270D act: inactive; GPR32 ag: 82*!

Results for O=C(NC1CCCc2c1cnn2-c1ccc(F)cc1F)c1cccc(=O)[nH]1 (stereo not given) ?
NTMT1 inh: 13%

How did Cc1ccc2nc3sc(C(=O)N4CCOCC4)cc3cc2c1 do in these assays?
NTMT1 inh: 1%[57.5 µM]

Results for Cc1ccc(-n2ncc3c(NCC(C)C)ncnc32)c(C)c1 ?
B2AR arrestin ag: inactive; NTMT1 inh: 4%; GALC G270D act: inactive; GPR32 ag: 62*; GALK inhibitor: -1%

How did Cn1c(=O)c2c(nc(NCCc3ccccc3)n2Cc2ccc(Cl)cc2)n(C)c1=O do in these assays?
B2AR arrestin ag: inactive; NTMT1 inh: 17%; GALC G270D act: inactive; GPR32 ag: 73*; GALK inhibitor: -2%

Results for Cc1ccsc1C1N=C(Nc2nc3ccccc3o2)NC2=C1C(=O)CCC2 (stereo not given) ?
NTMT1 inh: 6%

Results for Cc1ccc(C)c(N2CCN(CCCNC(=O)Nc3cc(Cl)ccc3C)CC2)c1 ?
B2AR arrestin ag: inactive; NTMT1 inh: -4%; GALC G270D act: inactive; GPR32 ag: -4; GALK inhibitor: -1%

Results for COc1ccc(C(=O)/C=C/c2cn(CC(O)CN(CC(C)C)CC(C)C)c3ccccc23)cc1 (stereo not given) ?
B2AR arrestin ag: inactive; NTMT1 inh: 14%; GALC G270D act: 22µM*; GPR32 ag: -3; GALK inhibitor: 1%

Results for COc1ccc2c(NC(=O)Nc3cccc(C(F)(F)F)n3)ccnc2c1 ?
NTMT1 inh: -4%[57.5 µM]

What do the screens show for `Cc1nc(Nc2ccc(Cl)cc2)cc(-c2ccccc2)n1`?
B2AR arrestin ag: inactive; NTMT1 inh: 8%; GALC G270D act: inactive; GPR32 ag: 67*; GALK inhibitor: 0%

What do the screens show for `Cc1ccc(C(=O)c2cn(Cc3c(F)cccc3Cl)c3nc(C)ccc3c2=O)cc1`?
B2AR arrestin ag: inactive; NTMT1 inh: 1%; GALC G270D act: inactive; GPR32 ag: 82*; GALK inhibitor: 0%

What do the screens show for `CCOC(=O)c1ccc(NC(=O)Cn2nc3c4ccccc4n(Cc4cccc(F)c4)cc-3c2=O)cc1`?
B2AR arrestin ag: inactive; NTMT1 inh: 79µM*; GALC G270D act: inactive; GPR32 ag: -6; GALK inhibitor: inconclusive

What do the screens show for `CCCCCCCC/C=C\CCCCCCCC(=O)NCCc1ccc(O)c(O)c1`?
GPR32 ag: -8

How did COc1cccc(Cn2c(=O)cc(C)c3c(C)nn(C)c32)c1 do in these assays?
B2AR arrestin ag: inactive; NTMT1 inh: inconclusive; GALC G270D act: inactive; GPR32 ag: 79*; GALK inhibitor: 0%

Results for C[n+]1c2cc(N)ccc2cc2ccc(N)cc21 (tested in a mixture with another compound) ?
NTMT1 inh: 40µM*; GALC G270D act: inactive; GPR32 ag: 15

Results for Cc1ccc(CNC(=O)c2cc3sccc3n2Cc2ccc(F)cc2)cc1 ?
B2AR arrestin ag: inactive; NTMT1 inh: 1%; GALC G270D act: inactive; GPR32 ag: -3; GALK inhibitor: -1%

What do the screens show for `Cc1cc(-c2nnc3n2CCCCC3)c(C)n1-c1ccc(Cl)cc1`?
NTMT1 inh: 23%

What do the screens show for `Cc1nc(-c2ccc(F)cc2)sc1CCNC(=O)c1ccc(C(C)(C)C)cc1`?
B2AR arrestin ag: inactive; NTMT1 inh: 19%; GALC G270D act: inactive; GPR32 ag: -11; GALK inhibitor: 1%

How did COC(=O)c1ccccc1NC(=O)CSc1n[nH]c(C)n1 do in these assays?
B2AR arrestin ag: inactive; NTMT1 inh: -17%; GALC G270D act: inactive; GPR32 ag: 6; GALK inhibitor: 0%

What do the screens show for `Cc1ccc(C)n1-c1cccc(C(=O)O)c1`?
NTMT1 inh: 2.2µM*

What do the screens show for `CCCc1cc(=O)[nH]c(Nc2cc(Cl)cc(Cl)c2)n1`?
B2AR arrestin ag: inactive; GPR32 ag: 99*; GALK inhibitor: 9%

How did C=C1C2(C)CC3C4(C)C=CC(=O)OC(C)(C)C4CCC3(C)C1(C(=O)OC)C(=O)C(C)(O)C2=O (stereo not given) do in these assays?
NTMT1 inh: -1%[29.8 µM]

Results for CCOc1ccc(CNCc2c(C(=O)O)n(Cc3ccc(OC)cc3)c3ccccc23)cc1 ?
B2AR arrestin ag: inactive; NTMT1 inh: 11%; GALC G270D act: inactive; GPR32 ag: 5; GALK inhibitor: 2%

Results for CC(C)c1onc(-c2c(Cl)cccc2Cl)c1COc1ccc(C=Cc2cccc(C(=O)O)c2)c(Cl)c1 ?
NTMT1 inh: 17µM*

How did CCN(CC)c1ccc(NC(=O)C2CCN(c3nnc(-n4cccc4)s3)CC2)c(C)c1 do in these assays?
B2AR arrestin ag: inactive; NTMT1 inh: 3%; GALC G270D act: inactive; GPR32 ag: 60*; GALK inhibitor: -7%

How did COc1ccc(C2NC(=O)c3ccccc3N2)cc1COc1c(C)cc(NC(C)=O)cc1C (stereo not given) do in these assays?
NTMT1 inh: 0%
